In PubChem BioAssay (NCI) one finds growth data, which are given here for 13 compounds.

Holding throughout (test): NCI-60 one-dose screen, 48 h (100 = growth as untreated, 0 = no growth, -100 = all killed)
One test relates to DU-145 prostate. The settings on record: 10 µM unless noted.
The test system of another test is K-562 leukemia. The settings on record: 10 µM unless noted.
For another test, the system named is MALME-3M melanoma. As to conditions: 10 µM unless noted.
The next test concerns MDA-MB-231 breast. The settings on record: 10 µM unless noted.
Another test concerns RXF 393 renal. The settings on record: 10 µM unless noted.
In a further test the test system is SF-268 CNS. The settings on record: 10 µM unless noted.
For a further test, the system named is SF-295 CNS. As to conditions: 10 µM unless noted.
In a further test the test system is SF-539 CNS. As to conditions: 10 µM unless noted.
The next test deals with UACC-257 melanoma. As to conditions: 10 µM.
A further test has as its system M14 melanoma. The settings on record: 10 µM unless noted.

About 83,000 compounds went through this panel and 20% of them were active in at least one assay; those are over-represented in the sample as a whole.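 Cell lines were cultured in 96-well plates, exposed to a single compound concentration, and assessed for percent growth 48 hours later.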 Values without a mark were called inactive. The source made the active and inactive calls. How the source made its calls: active means growth percent below 10; inactive means the rest.

`CCCCNC(=O)NS(=O)(=O)c1ccc(N2N=C(c3ccc(C)cc3C)CC2c2ccc(OC)cc2)cc1` (stereo not given): the growth in the test on DU-145 prostate was 92.4%; with K-562 leukemia, 58.9%; with MALME-3M melanoma, 108%; in the test with MDA-MB-231 breast it was 85.4%; in the test on RXF 393 renal, 82.6%; with SF-268 CNS, 84.8%. Further, the growth in the test with SF-295 CNS is 41.6%; in the test with SF-539 CNS, 69.7%; in the test with UACC-257 melanoma it was 72.5%; in the test on M14 melanoma it was 42.7%.
In the case of `CCC1CCc2nc3sc(C(=O)Nc4ccccc4C)c(N)c3cc2C1` (stereo not given), the growth in the test on DU-145 prostate is 22.7%; in the test with K-562 leukemia, 24.1%; with MALME-3M melanoma, 28.3%; in the test on MDA-MB-231 breast, 66.6%; with RXF 393 renal, 26.1%; with SF-268 CNS it was 49.9%. The growth was 15.3% with SF-295 CNS, 23.9% in the test with SF-539 CNS, 54.2% in the test on UACC-257 melanoma and 19.8% in the test on M14 melanoma.
`CCCCCCC[C@@H](O)CC(=O)N[C@H](CCCCN)C(=O)N[C@H](Cc1c[nH]c2ccccc12)C(=O)NC(CCCCN)C(=O)N[C@H](CC(C)C)C(=O)N[C@H](Cc1ccccc1)C(=O)N[C@H](CCCCN)C(=O)N[C@H](CCCCN)C(=O)N[C@H](CC(C)C)C(=O)N1CCCC1C(=O)N[C@H](CCCCN)C(=O)N[C@H](Cc1ccccc1)C(=O)N[C@H](CC(C)C)C(=O)N[C@H](Cc1c[nH]cn1)C(=O)N[C@H](CC(C)C)C(=O)N[C@H](C)C(=O)N[C@H](CCCCN)C(=O)N[C@H](CCCCN)C(=O)N[C@H](Cc1ccccc1)C(=O)O` (stereo not given in full): the growth in the test on DU-145 prostate was -77.2% (active); in the test with K-562 leukemia it was -33.3% (active); in the test on MALME-3M melanoma it was -2.57% (active); with MDA-MB-231 breast, -71.4% (active); with RXF 393 renal, -39% (active); in the test with SF-268 CNS it was -54.2% (active). Besides, the growth with SF-295 CNS was -60.8% (active); in the test on SF-539 CNS, -30.8% (active); in the test on UACC-257 melanoma it was -64.9% (active); in the test on M14 melanoma it was -43.4% (active).
Regarding `NS(=O)(=O)c1ccc(CN2C(=O)c3cccc4cccc(c34)C2=O)cc1`, the growth is 105% in the test with DU-145 prostate; 96% in the test on K-562 leukemia; 112% with MALME-3M melanoma; 94.3% in the test on MDA-MB-231 breast; 97.6% in the test on RXF 393 renal; 92.4% in the test with SF-268 CNS. Also, the growth with SF-295 CNS is 110%; in the test on SF-539 CNS, 88.8%; in the test on UACC-257 melanoma, 103%; in the test with M14 melanoma, 105%.
As for `COc1cc(C(=O)OCCCCCCCCCCC[P+](c2ccccc2)(c2ccccc2)c2ccccc2)ccc1O`, the growth in the test with DU-145 prostate was 10.6%; with K-562 leukemia, -37.8% (active); in the test with MALME-3M melanoma, -77.4% (active); in the test on MDA-MB-231 breast, -69.4% (active); with RXF 393 renal, -53.4% (active); in the test with SF-268 CNS, -74.3% (active). The growth in the test on SF-295 CNS was -31.9% (active); in the test with SF-539 CNS, -57.3% (active); in the test on UACC-257 melanoma, -21.6% (active); in the test on M14 melanoma it was -24.5% (active).
For `O=C(Nc1ccc(OCc2nnc(-c3ccc(Cl)cc3)o2)c(F)c1)Nc1ccc(Cl)c(Cl)c1`, the growth in the test with DU-145 prostate is 34.4%; in the test with K-562 leukemia, 67.3%; in the test with MALME-3M melanoma, 33.4%; in the test on MDA-MB-231 breast it was 26.3%; with RXF 393 renal it was 50.7%; with SF-268 CNS, 53.3%. Moreover, the growth is 62.5% in the test on SF-295 CNS, 45% in the test on SF-539 CNS, 74.4% with UACC-257 melanoma and 61.5% with M14 melanoma.
Consider `CC(C)C[C@H](NC(=O)[C@@H](Cc1ccccc1)n1ccc(Nc2ccccc2)cc1=O)B(O)O`, for which the growth is 35.3% in the test with DU-145 prostate; 3.2% (active) with K-562 leukemia; -39.1% (active) in the test on MALME-3M melanoma; -24.8% (active) in the test with MDA-MB-231 breast; -80.2% (active) in the test on RXF 393 renal; -31.6% (active) in the test on SF-268 CNS. In addition, the growth is -20.6% (active) in the test with SF-295 CNS, -17.7% (active) in the test with SF-539 CNS, -36.6% (active) in the test with UACC-257 melanoma and 9.32% (active) in the test with M14 melanoma.
On to `CCN(C(=O)c1cc2ncccc2[nH]1)[C@H]1CCC[C@@H](NCc2cccc(F)c2)C1`, for which the growth in the test with DU-145 prostate was 104%; with K-562 leukemia it was 105%; with MALME-3M melanoma, 92%; in the test with MDA-MB-231 breast, 91.4%; in the test on RXF 393 renal, 95.1%; with SF-268 CNS, 102%. In addition, the growth in the test on SF-295 CNS was 102%; in the test with SF-539 CNS it was 98.5%; in the test on UACC-257 melanoma, 107%; in the test on M14 melanoma, 113%.
As for `Cc1nc2sccn2c1-c1csc(Nc2ccccc2Cl)n1`, the growth is 68.2% in the test on DU-145 prostate; 12.5% in the test on K-562 leukemia; 56.2% with MALME-3M melanoma; 66.5% in the test on MDA-MB-231 breast; 67.2% in the test on RXF 393 renal; 71.3% with SF-268 CNS. In addition, the growth in the test on SF-295 CNS is 36.2%; with SF-539 CNS, 52%; with UACC-257 melanoma it was 46%; in the test on M14 melanoma it was 36.9%.
`c1cc(-c2ccc3c(c2)OCO3)n2nccc2n1`: the growth is 106% in the test with DU-145 prostate; 102% with K-562 leukemia; 104% in the test with MALME-3M melanoma; 106% with MDA-MB-231 breast; 96.4% in the test with RXF 393 renal; 104% in the test with SF-268 CNS. Besides, the growth with SF-295 CNS was 99.9%; in the test with SF-539 CNS it was 89.1%; with UACC-257 melanoma, 103%; with M14 melanoma it was 109%.
As for `COc1cc(NC(=O)c2cc3ccccc3nc2Nc2ccc(F)cc2)cc(OC)c1OC`, the growth in the test on DU-145 prostate was 69.8%; in the test on K-562 leukemia, 37.3%; in the test on MALME-3M melanoma it was 66.7%; with MDA-MB-231 breast, 51.2%; in the test with RXF 393 renal it was 50.6%; in the test on SF-268 CNS, 50.9%. Also, the growth in the test on SF-295 CNS is 39.5%; in the test on SF-539 CNS, 40.5%; in the test on UACC-257 melanoma, 27.6%; in the test with M14 melanoma it was 30.2%.
On to `NC(=O)NC(=O)/C=C/C(=O)OCCCl`, for which the growth in the test on DU-145 prostate was 112%; with K-562 leukemia, 94.4%; in the test with MALME-3M melanoma, 95.9%; in the test on MDA-MB-231 breast, 115%; in the test on RXF 393 renal, 105%; in the test on SF-268 CNS, 110%. The growth with SF-295 CNS is 89.1%; in the test on SF-539 CNS, 105%; with UACC-257 melanoma it was 77.4%; in the test on M14 melanoma it was 113%.
For the compound `COc1c(NC[C@H]2OC(O)[C@H](O)[C@@H](O)[C@@H]2O)c(=O)c1=O` (stereo not given in full), the growth in the test with DU-145 prostate is 115%; in the test on K-562 leukemia it was 96.4%; with MALME-3M melanoma, 92.9%; in the test with MDA-MB-231 breast, 106%; with RXF 393 renal, 96.6%; in the test on SF-268 CNS it was 102%. Also, the growth in the test on SF-295 CNS was 107%; with SF-539 CNS, 94.1%; in the test with UACC-257 melanoma, 102%; with M14 melanoma, 108%.
